Source: PubChem BioAssay (The Scripps Research Institute Molecular Screening Center)
TEAD-YAP block: TEAD-YAP interaction inhibition, primary screen, TEAD-YAP interaction inhibitor project, luminescence, HEK-TIYL cells. inhibition, % at 9.12 µM. AID 1259422, 2018. 1.4% of 640,000 active. TEAD-Gal4/YAP UAS-luciferase luminescence; in the data active = inhibition above about 32%
FBW7 act: FBW7 E3 ligase activators, primary screen, biochemical, AlphaScreen, human. F-box/WD repeat-containing protein 7 (Homo sapiens), Q969H0. AlphaScreen FBW7–phospho-cyclin E peptide binding, activator screen. normalized activity (activation), % at 26.1 µM. 0.13% of 650,000 active. AID 1259310, 2017; in the data active = normalized activity above about 1.9%;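 note: purified mutant Fbw7 with reduced substrate affinity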
MITF inh: MITF inhibitors, primary screen, biochemical, AlphaScreen, human; inhibition, % at 2.6 µM; 0.91% of 650,000 active; AID 1259374, 2018; Microphthalmia-associated transcription factor (Homo sapiens), O75030; AlphaScreen MITF homodimerization, bead proximity signal; in the data active = inhibition above about 50%
GPR151 ag: activators of human GPR151, primary screen, cell-based, PathHunter beta-arrestin, luminescence. 1% of 650,000 active. AID 1508602, 2020. activation, % at 11.2 µM. G-protein coupled receptor 151 (Homo sapiens), Q8TDV0. PathHunter beta-arrestin GPR151 cells; in the data active = activation above about 4.9%
Target sequence (Q8TDV0 whole entry, looked up): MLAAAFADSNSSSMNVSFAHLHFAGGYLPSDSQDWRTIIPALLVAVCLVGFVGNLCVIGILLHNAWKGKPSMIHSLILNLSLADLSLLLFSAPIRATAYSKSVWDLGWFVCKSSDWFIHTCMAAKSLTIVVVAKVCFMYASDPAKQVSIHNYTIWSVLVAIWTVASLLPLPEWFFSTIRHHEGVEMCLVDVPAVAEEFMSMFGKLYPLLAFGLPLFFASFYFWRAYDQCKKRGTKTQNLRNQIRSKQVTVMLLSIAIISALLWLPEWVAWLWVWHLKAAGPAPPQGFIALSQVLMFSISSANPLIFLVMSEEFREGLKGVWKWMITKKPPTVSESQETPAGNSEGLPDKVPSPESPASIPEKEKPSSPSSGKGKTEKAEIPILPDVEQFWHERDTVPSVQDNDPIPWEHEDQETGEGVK
MITF inh conf: MITF inhibitors, retest of hits, confirmation, biochemical, AlphaScreen, triplicate; 16% of 4,700 active; inhibition, % at 2.6 µM; AlphaScreen MITF homodimerization, biotin/His-MITF beads; shares compounds with MITF inh;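 active = inhibition above a cutoff derived from the DMSO control wells, cut at about 28% in these data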;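 note: inhibitors lower the bead chemiluminescence by keeping MITF from dimerizing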
AS interf DR: AlphaScreen optical interference compounds, dose response, counter-screen, biochemical, HTS. IC50, µM. 6% of 480 active. AlphaScreen optical interference counterscreen, cell-free. shares compounds with MITF inh. AID 1259373, 2018; call rule not given here
AlphaScreen intf2: AlphaScreen optical interference compounds, counter-screen for MITF inhibitor project, biochemical, triplicate; shares compounds with MITF inh; LysRS AlphaScreen counterscreen, signal interference; inhibition, % at 2.6 µM; 7.6% of 4,700 active; AID 1259376, 2018;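 active = inhibition above a cutoff derived from the DMSO control wells, cut at about 30% in these data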
Hits are given with their value; 0 = inactive; - = not tested or not shown; ! = a repeat was not active. Shown are actives, neighbours in structure and some others; about 3.4% of the full set was active somewhere.

SMILES	TEAD-YAP block	FBW7 act	MITF inh	GPR151 ag	MITF inh conf	AlphaScreen intf2	others
CC(C)(C)NC(=O)C(=O)NNC(=O)c1ccc([N+](=O)[O-])cc1[N+](=O)[O-]	0	0	66	0	0	0
CC1=CC(=O)C=C/C1=N/S(=O)(=O)c1ccc(Cl)cc1	0	0	0	0	-	-
COc1ccc(C(=O)Cn2c(-c3nnc(C(C)C)o3)cc3ccccc32)cc1	0	0	0	0	-	-
COc1cc(OC)c(OC)cc1CN1CCN(Cc2ccccc2[N+](=O)[O-])CC1	0	0	72	0	0	0
COc1ccc(C2C3(C#N)C(N)=NC(OC)(OC)C23C#N)cc1 (stereo not drawn)	0	0	74	0	0	0
Cc1cc2cc(CNC(=O)CCC3CCCC3)ccc2n1C	0	0	0	0	-	-
Cc1cc(C)n(-c2nnc(C)n2NS(=O)(=O)c2ccc(F)cc2)n1	0	0	0	0	-	-
CC(=O)C12CCC(C(Br)Br)(C1Br)C2(C)C (stereo not drawn)	0	0	0	0	-	-
O=C1CCCC(O)=C1C=Nc1ccc(Oc2ccc(Cl)cc2)cc1	0	0	0	0	-	-
O=C(C1CCCN(Cc2cccc(F)c2)C1)N1CCCCCC1 (stereo not drawn)	0	0	0	0	-	-
O=C(CNCCc1ccc(Cl)cc1)Nc1ccccc1N1CCOCC1	0	0	65	0	0	0
COc1ccc(CN2CCC(N3CCN(c4ccccc4)CC3)CC2)c(OC)c1	0	0	59.9	0	0	0
COc1ccc(CN2CCN(Cc3ccc(C(F)(F)F)cc3)CC2)c(OC)c1OC	0	0	78	0	0	0
COC1(OC)N=C(N)C2(C#N)C(c3ccc(C)cc3)C12C#N (stereo not drawn)	0	0	55	0	0	0
O=C(Nc1ccc2oc(-c3ccc(Cl)cc3Cl)nc2c1)c1ccccc1	0	0	0	0	-	-
COc1ccc(C(=O)N2CCN(Cc3ccc4c(c3)OCO4)CC2)cc1	0	0	55	0	0	0
O=C1CCC(C(=O)N2CCc3ccc(NC(=O)c4ccc(C(F)(F)F)cc4)cc3C2)N1 (stereo not drawn)	0	0	0	0	-	-
COc1cc(CN2CCN(Cc3ccccc3C)CC2)c([N+](=O)[O-])cc1OC	0	0	74.8	0	0	0
O=[N+]([O-])c1cccc(CN2CCC(N3CCCCCC3)CC2)c1	0	0	67	0	0	0
COC(=O)c1ccc(NC(=O)CC2C(=O)N(c3ccc(F)cc3)C(=S)N2CCc2ccc(OC)c(OC)c2)cc1 (stereo not drawn)	0	0	0	0	-	-
COc1ccc(CCN(C)c2ccc([N+](=O)[O-])cc2)cc1OC	0	0	0	0	-	-
FC(F)(F)c1cccc(N2CCN(c3ncnc4sccc34)CC2)c1	0	0	0	0	-	-
CN1CCN(C(=O)CC2C(=O)NCCN2Cc2ccc(-c3ccccc3)cc2)CC1 (stereo not drawn)	0	0	0	0	-	-
O=C(Cc1cccs1)N1CCN(c2ccc(-c3ccccn3)nn2)CC1	0	0	68.2	0	51.4	100.5
COc1ccc(CN2CCN(Cc3c[nH]c4ccccc34)CC2)cc1	0	0	64	0	0	0
SMILES	TEAD-YAP block	FBW7 act	MITF inh	GPR151 ag	MITF inh conf	AlphaScreen intf2	others
COc1cccc(CN2CCNC(=O)C2CC(=O)N2CCCN(C3CCCCC3)CC2)c1 (stereo not drawn)	0	0	0	0	-	-
CCOC(=O)C1CCN(Cc2cn[nH]c2-c2ccccc2)CC1	0	0	55	0	0	0
COc1cc2c(cc1OC)C(COc1ccc([N+](=O)[O-])cc1)N(C(=O)/C=C/c1ccc3c(c1)OCO3)CC2 (stereo not drawn)	0	0	0	0	-	-
N#Cc1c(-c2ccco2)cc(-c2ccco2)nc1N	0	0	84.7	0	72.7	0	AS interf DR=0
CC1=C(NCCc2ccccc2)CCC1=O	0	0	60.7	0	0	0
CC(=O)c1cccc(OCCN2CCN(C)CC2)c1	0	0	57.0	0	0	0
Cc1cc(SCC(=O)NCc2ccc(F)cc2)nc(=O)[nH]1	0	0	0	0	-	-
CCOC(=O)C(C)Oc1cc(Br)c(C=O)cc1OC (stereo not drawn)	0	0	0	0	-	-
O=C(CN1C(=O)c2ccccc2C1=O)NC1CCCCC1	0	0	53	0	0	0
Cc1nc(NCCCn2ccnc2)c2c(-c3cccs3)csc2n1	0	0	64	0	0	0
CCN1CCN(Cc2cccc(Oc3ccccc3)c2)CC1	0	0	66.4	0	0	0
Cc1ccc2c(c1)C(C)CC(C)(C)N2C(=O)CN1CCN(C)CC1 (stereo not drawn)	0	0	0	0	-	-
CC1CCCN(CCOc2ccccc2[N+](=O)[O-])C1 (stereo not drawn)	0	0	54	0	0	0
CCN1C(=O)NC(c2cc(Br)ccc2OC)C(C(=O)OC)=C1C (stereo not drawn)	0	0	59	0	0	0
COCCN1COc2c(cc(Cl)c3cccnc23)C1	0	0	66	0	48	92
CCN1CCN(CCOCCOc2cccc(Oc3ccccc3)c2)CC1	0	0	79	0	0	0
Cc1ccc(NC(=O)C(C)Oc2ccccc2)c(C(=O)O)c1 (stereo not drawn)	0	0	0	0	-	-
COC(=O)c1ccc(-c2nc3cc(NC(C)=O)c(N)cc3o2)cc1	0	0	0	0	-	-
CCOc1ccccc1Nc1nc(-c2c(C)nc3ccccn23)cs1	0	0	0	0	-	-
CCOC(=O)N1CCN(S(=O)(=O)c2ccc(C(=O)Nc3ccc(-c4nc5ccc(C)cc5s4)cc3)cc2)CC1	0	0	53	0	0	0
O=c1c2sc(=S)n(Cc3ccco3)c2nc(SCc2ccc(F)cc2Cl)n1-c1ccc(F)cc1	0	0	0	0	-	-
Cc1cnc(Nc2nccc3ccccc23)nc1Nc1ccc2c(c1)OCO2	0	0	0	0	-	-
CCc1cc2c(cc3c(=O)n(CC(=O)N(CC)Cc4ccccc4)ncn32)s1	0	0	71	0	0	0
c1cnc2c(CN3CCCCC3)cccc2c1	0	0	0	0	-	-
Cc1ccc(-c2noc(C3CCN(S(=O)(=O)c4ccc5c(c4)OCCO5)CC3)n2)o1	0	0	63	0	0	0
SMILES	TEAD-YAP block	FBW7 act	MITF inh	GPR151 ag	MITF inh conf	AlphaScreen intf2	others
Cc1sc(NC(=O)c2ccccc2I)c(C(N)=O)c1C	0	0	0	0	-	-
Cc1ccc(C)c(OCCOCCNC(C)(C)C)c1	0	0	0	0	-	-
CN(C)S(=O)(=O)c1ccc(C(=O)Nc2ncnc3c2CCC3)cc1	0	0	55	0	0	0
COc1cc(OC)cc(C(=O)N2CCN(Cc3ccco3)CC2)c1	0	0	59	0	0	0
O=c1c(O)c(-c2ccc(O)cc2O)oc2cc(O)cc(O)c12	0	0	67.3!	0	42.7	0	AS interf DR=0
O=C(Cn1c(=O)c2c(ncn2C2CCCC2)n(Cc2ccccc2)c1=O)NCc1ccco1	0	0	0	0	-	-
